# Data from PubChem BioAssay (NCATS).
# Where “and” joins values, the source holds several entries; their conditions need not be identical. Equal values may be shown once. Inconclusive results are not listed. A call without a number means that no potency is given here. Calls of active or inactive are those of the source. Unless noted, calls follow the shape of the dose curve; as a rule, active = well fitted curve in the direction sought with a large enough effect; inconclusive = small, poorly fitted or top-dose-only effect, or another doubt; inactive = no such curve, though single readings can be large; an effect the other way counts as inactive or inconclusive. Where a SMILES comes first, the peptide text is derived from it. Bridges are numbered along the chain shown (N, C = ends). [ ]: non-standard residue; d: D form. The star is where a group is joined. Dab(CH2SO3H) = N[C@@H](CCNCS(=O)(=O)O)C(=O)O; X3 = CC[C@@H](C)CCCCC(=O)*; Dab = NCC[C@H](N)C(=O)O
# Key:
# [1] = qHTS assay to identify small molecule inhibitors of chordoma cells - UCH-1 (AID 1259355); conditions: UCH-1 chordoma viability, CellTiter-Glo, 48 h, combination, with auranofin plus four topoisomerase inhibitors; series mostly up to 46.1 µM; also: nearly all actives have a fitted effect of over 55% in size; also: potency is read from the fitted curve at half-maximal effect
# In short: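 Luminescent ATP read-out (CellTiter-Glo, 30min at room temperature) measured viability of UCH-1 cells exposed for 48hr to test drugs at 15 concentrations, co-dosed with a five-agent combination of auranofin, camptothecin, doxorubicin, rubitecan and topotecan.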
# [2] = qHTS assay to identify small molecule inhibitors of chordoma cells - UCH-2 (AID 1259356); conditions: UCH-2 chordoma viability, CellTiter-Glo ATP luminescence, 48 h; series mostly up to 46.1 µM; also: potency is read from the fitted curve at half-maximal effect
# [3] = P-glycoprotein substrates identified in KB-8-5-11 adenocarcinoma cell line, qHTS therapeutic library screen (AID 1346987); conditions: KB-8-5-11 (P-gp overexpressing) viability, CellTiter-Glo, 72 h; series mostly up to 44.5 µM; also: nearly all actives have a fitted effect of over 65% in size; also: potency is read from the fitted curve at half-maximal effect
# In short: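 KB-8-5-11: colchicine-selected sub-line of KB-3-1 over-expressing P-gp; assay medium lacked colchicine. 72 h drug exposure at 37 degree C, CellTiter-Glo.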
# [4] = qHTS profiling of the MIPE4 collection as inhibitors of Plasmodium falciparum (HB3) proliferation (AID 743347; call rule not given here); conditions: P. falciparum HB3 in erythrocytes, SYBR Green DNA, 72 h; at 28.5 µM (top of the series) unless noted
# In short: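 Erythrocytes infected with P. falciparum (0.3% parasitemia, 2.5% hematocrit) incubated with compounds 72 h at 37 C, 5% CO2. Lysis with saponin/Triton buffer containing SYBR Green I, overnight at room temperature in the dark; DNA fluorescence (485/535 nm) normalised to 0.29 uM artemisinin and DMSO.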
smiles,measurement,setting,value
Cc1ccccc1OCC(O)CNCCOc1ccc(C(N)=O)cc1 (stereo not drawn),Potency,[1],inactive
same,Potency,[2],inactive
COCC(=O)Nc1cc(Sc2ccccc2)ccc1N=C(NC(=O)OC)NC(=O)OC,Potency,[1],inactive
same,Potency,[2],inactive
Nc1c(N=Nc2ccc(-c3ccc(N=Nc4cc(S(=O)(=O)O)c5ccccc5c4N)cc3)cc2)cc(S(=O)(=O)O)c2ccccc12,Potency,[1],inactive
same,Potency,[3],inactive
C[C@@H]1CCC2[C@@H](C)[C@@H](O)O[C@@H]3O[C@@]4(C)CC[C@@H]1[C@@]23OO4 (stereo partly drawn),"growth, % of control",[4],6.11%
same,Potency,[1],inactive
same,Potency,[2],inactive
same,Potency,[3],10.3 µM (active)
CC1(C)S[C@@H]2[C@H](NC(=O)C(C(=O)O)c3ccsc3)C(=O)N2[C@H]1C(=O)O (stereo partly drawn),Potency,[1],inactive
same,Potency,[2],inactive
CCOC(=O)C1=C(C)NC(C)=C(C(=O)OCC)C1c1ccccc1C=CC(=O)OC(C)(C)C,"growth, % of control",[4],11.8%
same,Potency,[1],inactive
same,Potency,[2],inactive
CCN(CC)Cc1cc(Nc2ccnc3cc(Cl)ccc23)ccc1O,"growth, % of control",[4],3.47% [at 9.64 µM]
same,Potency,[1],inactive
same,Potency,[2],inactive
CC(C)(C)C1(O)CCN2CC3c4ccccc4CCc4cccc(c43)C2C1 (stereo not drawn),Potency,[1],inactive
same,Potency,[2],inactive
CO[C@@H]1[C@@H](O[C@@H]2O[C@H](C)[C@@H](O[C@H]3C[C@@](C)(O)[C@@H](OC(=O)CC(C)C)[C@H](C)O3)[C@H](N(C)C)[C@H]2O)[C@@H](CC=O)C[C@@H](C)C(=O)/C=C/C2OC2C[C@@H](C)OC(=O)C[C@H]1OC(C)=O (stereo partly drawn),Potency,[1],inactive
same,Potency,[3],inactive
CC1=C(/C=C/C(C)=C/C=C/C(C)=C/C=C/C=C(C)/C=C/C=C(C)/C=C/C2=C(C)C(=O)CCC2(C)C)C(C)(C)CCC1=O,Potency,[1],inactive
same,Potency,[2],inactive
same,Potency,[3],inactive
CCOC(C)=O,Potency,[1],inactive
same,Potency,[2],inactive
CC(C)(C)NC(=O)[C@@H]1C[C@@H]2CCCC[C@@H]2CN1C[C@@H](O)[C@H](Cc1ccccc1)NC(=O)[C@H](CC(N)=O)NC(=O)c1ccc2ccccc2n1,Potency,[1],inactive
same,Potency,[2],inactive
same,Potency,[3],inactive
Cc1cn([C@H]2C[C@H](O)[C@@H](CO)O2)c(=O)[nH]c1=O,Potency,[1],inactive
same,Potency,[2],inactive
CC(C)=O,Potency,[2],inactive
COC(=O)[C@H]1[C@H]2C[C@@H]3c4[nH]c5ccccc5c4CCN3C[C@H]2C[C@@H](OC(=O)c2cc(OC)c(OC)c(OC)c2)[C@@H]1OC,Potency,[1],10 µM (active)
same,Potency,[3],4.11 µM (active)
CO[C@H]1C=CO[C@@]2(C)Oc3c(C)c(O)c4c(O)c(c5c(c4c3C2=O)=NC2(CCN(CC(C)C)CC2)N=5)NC(=O)/C(C)=C\C=C/[C@H](C)[C@H](O)[C@@H](C)[C@@H](O)[C@@H](C)[C@H](OC(C)=O)[C@@H]1C,Potency,[2],inactive
COc1ccc(C[C@H](N)C(=O)N[C@H]2[C@@H](O)[C@H](n3cnc4c(N(C)C)ncnc43)O[C@@H]2CO)cc1,Potency,[1],11.2 µM (active)
same,Potency,[3],inactive
C=CCSSSCC=C,Potency,[2],inactive
same,Potency,[3],inactive
CCCCC(C)(O)C/C=C/[C@H]1[C@H](O)CC(=O)[C@@H]1CCCCCCC(=O)OC (stereo partly drawn),Potency,[2],inactive
same,Potency,[3],inactive
CCCCC(=O)O[C@]1(C(=O)CO)[C@H](C)C[C@H]2[C@@H]3CCC4=CC(=O)C=C[C@]4(C)[C@@]3(F)[C@@H](O)C[C@@]21C,Potency,[2],inactive
same,Potency,[3],inactive
C[C@]12CCC(=O)C=C1CC[C@@H]1[C@@H]2[C@@H](O)C[C@@]2(C)[C@H]1CC[C@]2(O)C(=O)COP(=O)(O)O,Potency,[2],inactive
CC[C@H]1OC(=O)C[C@@H](O)[C@H](C)[C@@H](O[C@@H]2O[C@H](C)[C@@H](O)[C@H](N(C)C)[C@H]2O)[C@@H](CCN2C[C@H](C)C[C@H](C)C2)C[C@@H](C)C(=O)/C=C/C(C)=C/[C@@H]1CO[C@@H]1O[C@H](C)[C@@H](O)[C@@H](OC)[C@H]1OC,Potency,[2],inactive
same,Potency,[3],inactive
CO[C@H]1C[C@@H]2CC[C@@H](C)[C@@](O)(O2)C(=O)C(=O)N2CCCC[C@H]2C(=O)O[C@H]([C@H](C)C[C@@H]2CC[C@@H](OCCO)[C@H](OC)C2)CC(=O)[C@H](C)/C=C(\C)[C@@H](O)[C@@H](OC)C(=O)[C@H](C)C[C@H](C)/C=C/C=C/C=C/1C,Potency,[2],inactive
C[C@H](CCC(=O)O)[C@H]1CC[C@H]2[C@@H]3[C@H](O)C[C@@H]4C[C@H](O)CC[C@]4(C)[C@H]3CC[C@]12C,Potency,[2],inactive
same,Potency,[3],inactive
CC(O)CO (stereo not drawn),Potency,[2],inactive
same,Potency,[3],inactive
Nc1nc(N)c2nc(CNc3ccc(C(=O)N[C@@H](CCC(=O)O)C(=O)O)cc3)cnc2n1,Potency,[2],inactive
O=C(O)C[C@H](O)C[C@H](O)/C=C/c1c(C2CC2)nc2ccccc2c1-c1ccc(F)cc1,Potency,[2],inactive
same,Potency,[3],8.2 µM (active) and 5.17 µM (active)
O=S(=O)(O)c1ccc2c(N=Nc3ccc(S(=O)(=O)O)c4ccccc34)c(O)c(S(=O)(=O)O)cc2c1,Potency,[2],inactive
C=CC1=C(C)C2=CC3=NC(=C(CC(=O)[O-])C4=NC(=C(C)C4=C([O-])[O-])C=c4[n-]c(c(C)c4CC)=CC1=N2)C(CCC(=O)[O-])C3C.[Cu+2].[Na+].[Na+].[Na+] (stereo not drawn),Potency,[2],inactive
C=C1CC[C@@H]2[C@](C)(CO)[C@H](O)CC[C@@]2(C)[C@@H]1C/C=C1/C(=O)OC[C@H]1O,Potency,[2],inactive
same,Potency,[3],inactive
OCC(S)CS (stereo not drawn),Potency,[2],inactive
CN(C)CCCN1c2ccccc2C(C)(C)c2ccccc21,Potency,[2],inactive
CCCC(=O)Nc1ncnc2c1ncn2[C@@H]1O[C@@H]2COP(=O)(O)O[C@H]2[C@H]1OC(=O)CCC,Potency,[2],inactive
same,Potency,[3],inactive
NCc1ccccc1CC(=O)N[C@@H]1C(=O)N2C(C(=O)O)=C(CSc3nnnn3CC(=O)O)CS[C@H]12,Potency,[2],inactive
same,Potency,[3],inactive
CC[C@@]1(O)C(=O)OCc2c1cc1n(c2=O)Cc2cc3c([N+](=O)[O-])cccc3nc2-1,Potency,[1],0.794 µM (active)
same,Potency,[3],16.4 µM (active)
CCCCCCCCCCCCCC[n+]1ccc(C)cc1,Potency,[2],25.9 µM (active)
same,Potency,[3],inactive
CC[C@@H](C(=O)[C@@H](C)[C@@H](O)[C@H](C)CCc1ccc(C)c(O)c1C(=O)O)[C@H]1O[C@](CC)([C@H]2CC[C@](O)(CC)[C@H](C)O2)C[C@@H]1C,Potency,[2],inactive
CC(C(=O)O)c1ccc(N2Cc3ccccc3C2=O)cc1 (stereo not drawn),Potency,[1],inactive
same,Potency,[3],inactive
CCCCCCCC(=O)O,Potency,[2],inactive
same,Potency,[3],inactive
CCCC(=O)O[C@]1(C(=O)COC(C)=O)CC[C@H]2[C@@H]3C[C@H](F)C4=CC(=O)C=C[C@]4(C)[C@@]3(F)[C@@H](O)C[C@@]21C,Potency,[2],inactive
same,Potency,[3],inactive
Nc1c(Br)cc(Br)cc1CNC1CCC(O)CC1 (stereo not drawn),Potency,[2],inactive
CN(C)CC/C=C1/c2ccccc2CSc2ccccc21,Potency,[2],inactive
CC(C)C(=O)OCC(=O)[C@@]12O[C@H](C3CCCCC3)O[C@@H]1C[C@H]1[C@@H]3CCC4=CC(=O)C=C[C@]4(C)[C@H]3[C@@H](O)C[C@@]12C,Potency,[2],inactive
CCC(=O)NCCC1CCc2ccc3c(c21)CCO3 (stereo not drawn),Potency,[2],inactive
C=C(NC(=O)C(=C)NC(=O)c1csc(C2=N[C@@H]3c4csc(n4)[C@H]4NC(=O)c5csc(n5)[C@H]([C@](C)(O)[C@@H](C)O)NC(=O)[C@H]5CSC(=N5)C(=CC)NC(=O)C([C@@H](C)O)NC(=O)c5csc(n5)[C@]3(CC2)NC(=O)[C@H](C)NC(=O)C(=C)NC(=O)[C@H](C)NC(=O)C([C@@H](C)CC)NC2C=Cc3c([C@H](C)O)cc(nc3C2O)C(=O)O[C@@H]4C)n1)C(N)=O (stereo partly drawn),Potency,[2],inactive
same,Potency,[3],inactive
CC(Oc1ccccc1)C(=O)N[C@@H]1C(=O)N2[C@@H]1SC(C)(C)[C@@H]2C(=O)O (stereo partly drawn),Potency,[2],inactive
same,Potency,[3],inactive
CC[C@@H](C)CCCCC(=O)N[C@@H](CCNCS(=O)(=O)O)C(=O)N[C@H](C(=O)N[C@@H](CCNCS(=O)(=O)O)C(=O)N[C@H]1CCNC(=O)[C@H]([C@@H](C)O)NC(=O)[C@H](CCNCS(=O)(=O)O)NC(=O)[C@H](CCNCS(=O)(=O)O)NC(=O)[C@H](CC(C)C)NC(=O)[C@@H](CC(C)C)NC(=O)[C@H](CCNCS(=O)(=O)O)NC1=O)[C@@H](C)O (X3-[Dab(CH2SO3H)]T[Dab(CH2SO3H)][Dab][Dab(CH2SO3H)][dL]L[Dab(CH2SO3H)][Dab(CH2SO3H)]T; lactam 4-C),Potency,[2],inactive
same,Potency,[3],inactive
Cc1c(C)c2c(c(C)c1O)CC[C@@](C)(CCC[C@H](C)CCC[C@H](C)CCCC(C)C)O2,Potency,[2],inactive
CC1=C(/C=C/C(C)=C/C=C/C(C)=C/C=C/C=C(C)/C=C/C=C(C)/C=C/C2=C(C)CCCC2(C)C)C(C)(C)CCC1,Potency,[2],inactive
same,Potency,[3],inactive
CO[C@H]1C=CO[C@@]2(C)Oc3c(C)c(O)c4c(O)c(c5c(nc6cc(C)ccn65)c4c3C2=O)NC(=O)/C(C)=C\C=C[C@H](C)[C@H](O)[C@@H](C)[C@@H](O)[C@@H](C)[C@H](OC(C)=O)[C@@H]1C,Potency,[2],inactive
same,Potency,[3],inactive
CC1(C)S[C@@H]2[C@H](NC(=O)Cc3ccccc3)C(=O)N2[C@H]1C(=O)O,Potency,[2],inactive
same,Potency,[3],inactive
O=C1CSC2(CCN(CCCN3c4ccccc4Sc4ccc(Cl)cc43)CC2)N1,Potency,[2],inactive
CC(=O)Oc1cc(C)c(OC(C)=O)c2ccccc12,Potency,[2],inactive
same,Potency,[3],inactive
N[C@H](C(=O)O)[C@@H]1CC(Cl)=NO1,Potency,[2],inactive
same,Potency,[3],4.11 µM (active)
CCCCCCCC/C=C\CCCCCCCC(=O)O,Potency,[2],inactive
same,Potency,[3],inactive
COC(C(=O)C(O)C(C)O)C1Cc2cc3cc(OC4CC(OC5CC(O)C(O)C(C)O5)C(O)C(C)O4)c(C)c(O)c3c(O)c2C(=O)C1OC1CC(OC2CC(OC3CC(C)(O)C(O)C(C)O3)C(O)C(C)O2)C(O)C(C)O1 (stereo not drawn),Potency,[2],inactive
same,Potency,[3],inactive
O=C(O)c1cc(O)c2c(c1)[O][Bi][O]2,Potency,[2],inactive
same,Potency,[3],inactive
O=C1C(=O)c2ncccc2-c2cccnc21,Potency,[2],inactive
same,Potency,[3],1.16 µM (active)
C[C@H]1C[C@H]2[C@@H]3CCC4=CC(=O)C=C[C@]4(C)[C@@]3(F)[C@@H](O)C[C@]2(C)[C@@]1(O)C(=O)CO,Potency,[2],inactive
same,Potency,[3],inactive
